Molecules are shown by their SMILES. Active and inactive are the calls of the source.

Test [1] in a line: binders of probe aFSTL3 on microarray, primary screen, stem cell growth factor project, biochemical, small-molecule microarray, fluorescence 635/667 (AID 1064).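 Also: measures binding of the biotinylated anti-FSTL3 antibody to printed compounds.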 As to conditions: higher = more signal.
Test [2] is described as follows: binders from COS7 lysate, DM2A8 probe, primary screen, torsin A project, cell lysate, small-molecule microarray, fluorescence 635/667 (AID 1065). Particulars: higher = more signal, COS7 lysate expressing mutant human TOR1A.
Test [3] can be described thus: binders of probe aFGF2 on microarray, primary screen, stem cell growth factor project, biochemical, small-molecule microarray, fluorescence 635/667 (AID 1067).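 Also: measures binding of biotinylated aFGF2 protein to printed compounds on slides; z-score merges feature fluorescence and signal-to-noise across triplicate slides.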 Particulars: higher = more signal.
A short description of test [4]: binders of probe aFGF10 on microarray, primary screen, stem cell growth factor project, biochemical, small-molecule microarray, fluorescence 635/667 (AID 1071).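 Also: score merges 667 nm spot intensity and signal to noise from triplicate slides.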 Particulars: higher = more signal.
The target of test [5] is Neurogenic locus notch homolog protein 2 (Homo sapiens) (UniProt Q04721). Kind of test: Notch2 binders on small-molecule microarrays, primary screen, biochemical, small-molecule microarray, 635 nm fluorescence, stem cell growth factors (AID 1073). Particulars: Notch2 binding, higher = more signal.
Neurogenic locus notch homolog protein 2 (Homo sapiens), sequence (Q04721 whole entry, looked up, canonical isoform): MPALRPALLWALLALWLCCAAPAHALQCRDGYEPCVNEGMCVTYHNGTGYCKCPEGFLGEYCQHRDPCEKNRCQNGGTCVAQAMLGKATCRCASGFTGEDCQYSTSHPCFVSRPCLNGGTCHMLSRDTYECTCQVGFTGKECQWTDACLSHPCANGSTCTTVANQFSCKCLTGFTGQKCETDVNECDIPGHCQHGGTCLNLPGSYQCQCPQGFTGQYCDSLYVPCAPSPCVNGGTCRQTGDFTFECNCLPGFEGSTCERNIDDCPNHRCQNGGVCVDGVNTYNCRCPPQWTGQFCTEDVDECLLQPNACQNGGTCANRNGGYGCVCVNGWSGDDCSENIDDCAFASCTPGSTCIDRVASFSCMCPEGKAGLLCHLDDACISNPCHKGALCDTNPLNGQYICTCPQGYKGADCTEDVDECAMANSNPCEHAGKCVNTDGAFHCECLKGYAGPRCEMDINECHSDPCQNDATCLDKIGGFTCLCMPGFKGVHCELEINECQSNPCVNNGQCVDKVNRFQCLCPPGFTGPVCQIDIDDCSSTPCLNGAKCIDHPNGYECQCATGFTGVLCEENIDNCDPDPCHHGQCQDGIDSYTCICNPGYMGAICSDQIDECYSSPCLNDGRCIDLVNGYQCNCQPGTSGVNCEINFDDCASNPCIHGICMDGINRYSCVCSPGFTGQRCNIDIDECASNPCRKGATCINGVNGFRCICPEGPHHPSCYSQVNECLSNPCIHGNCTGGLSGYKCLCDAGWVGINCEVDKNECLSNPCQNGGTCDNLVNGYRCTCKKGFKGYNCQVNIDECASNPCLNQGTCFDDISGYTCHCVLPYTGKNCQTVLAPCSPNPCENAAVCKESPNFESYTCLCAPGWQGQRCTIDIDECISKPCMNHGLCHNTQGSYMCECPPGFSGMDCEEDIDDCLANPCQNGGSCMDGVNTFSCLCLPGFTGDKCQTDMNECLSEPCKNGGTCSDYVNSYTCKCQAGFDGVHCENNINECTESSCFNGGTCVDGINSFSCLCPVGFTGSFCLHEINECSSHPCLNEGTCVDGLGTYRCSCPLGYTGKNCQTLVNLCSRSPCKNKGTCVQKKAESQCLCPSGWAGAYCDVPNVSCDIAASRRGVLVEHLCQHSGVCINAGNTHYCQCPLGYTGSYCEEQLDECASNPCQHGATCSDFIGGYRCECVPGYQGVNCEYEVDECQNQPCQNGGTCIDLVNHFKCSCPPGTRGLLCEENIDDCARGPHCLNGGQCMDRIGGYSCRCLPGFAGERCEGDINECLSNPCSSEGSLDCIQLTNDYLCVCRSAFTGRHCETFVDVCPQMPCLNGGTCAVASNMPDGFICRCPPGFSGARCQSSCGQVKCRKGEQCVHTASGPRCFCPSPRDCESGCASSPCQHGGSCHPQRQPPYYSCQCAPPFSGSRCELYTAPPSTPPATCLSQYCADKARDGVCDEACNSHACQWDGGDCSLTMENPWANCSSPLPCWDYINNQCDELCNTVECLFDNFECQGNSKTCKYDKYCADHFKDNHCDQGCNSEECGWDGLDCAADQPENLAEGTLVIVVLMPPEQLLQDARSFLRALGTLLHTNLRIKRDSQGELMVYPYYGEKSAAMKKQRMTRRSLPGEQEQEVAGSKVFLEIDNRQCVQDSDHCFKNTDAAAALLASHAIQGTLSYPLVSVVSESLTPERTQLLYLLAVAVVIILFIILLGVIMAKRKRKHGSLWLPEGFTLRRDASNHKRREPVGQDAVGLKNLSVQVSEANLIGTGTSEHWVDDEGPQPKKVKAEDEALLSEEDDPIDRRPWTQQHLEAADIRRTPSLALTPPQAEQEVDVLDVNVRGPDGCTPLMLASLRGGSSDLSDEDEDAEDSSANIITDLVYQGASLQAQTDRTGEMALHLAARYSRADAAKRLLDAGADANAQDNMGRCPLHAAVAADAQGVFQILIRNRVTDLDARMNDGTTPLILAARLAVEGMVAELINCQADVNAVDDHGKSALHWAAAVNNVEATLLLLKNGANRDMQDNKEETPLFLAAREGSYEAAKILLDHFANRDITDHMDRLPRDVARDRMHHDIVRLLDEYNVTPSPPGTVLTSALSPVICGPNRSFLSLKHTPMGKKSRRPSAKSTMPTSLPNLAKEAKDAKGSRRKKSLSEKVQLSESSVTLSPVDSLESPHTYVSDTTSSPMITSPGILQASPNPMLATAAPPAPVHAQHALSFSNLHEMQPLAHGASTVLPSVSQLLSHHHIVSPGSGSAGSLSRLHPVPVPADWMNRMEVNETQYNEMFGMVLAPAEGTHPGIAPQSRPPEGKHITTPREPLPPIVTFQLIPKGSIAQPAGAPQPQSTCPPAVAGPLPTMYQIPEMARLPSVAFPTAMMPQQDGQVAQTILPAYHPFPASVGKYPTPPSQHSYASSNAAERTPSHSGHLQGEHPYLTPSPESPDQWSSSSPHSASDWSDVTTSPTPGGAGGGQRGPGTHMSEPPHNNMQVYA
For test [6], the target named is Pro-neuregulin-1, membrane-bound isoform (Homo sapiens) (UniProt Q02297). Kind of test: NRG1 binders on small-molecule microarrays, primary screen, psychiatric disease protein project, biochemical, small-molecule microarray, fluorescence 635/667 (AID 1075).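 Also: score combines 667 nm spot fluorescence with signal to noise.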 Particulars: NRG1 binding, 635 nm fluorescence, higher = more signal.
Pro-neuregulin-1, membrane-bound isoform (Homo sapiens), sequence (Q02297 whole entry, looked up, the tested form may be a part, canonical isoform): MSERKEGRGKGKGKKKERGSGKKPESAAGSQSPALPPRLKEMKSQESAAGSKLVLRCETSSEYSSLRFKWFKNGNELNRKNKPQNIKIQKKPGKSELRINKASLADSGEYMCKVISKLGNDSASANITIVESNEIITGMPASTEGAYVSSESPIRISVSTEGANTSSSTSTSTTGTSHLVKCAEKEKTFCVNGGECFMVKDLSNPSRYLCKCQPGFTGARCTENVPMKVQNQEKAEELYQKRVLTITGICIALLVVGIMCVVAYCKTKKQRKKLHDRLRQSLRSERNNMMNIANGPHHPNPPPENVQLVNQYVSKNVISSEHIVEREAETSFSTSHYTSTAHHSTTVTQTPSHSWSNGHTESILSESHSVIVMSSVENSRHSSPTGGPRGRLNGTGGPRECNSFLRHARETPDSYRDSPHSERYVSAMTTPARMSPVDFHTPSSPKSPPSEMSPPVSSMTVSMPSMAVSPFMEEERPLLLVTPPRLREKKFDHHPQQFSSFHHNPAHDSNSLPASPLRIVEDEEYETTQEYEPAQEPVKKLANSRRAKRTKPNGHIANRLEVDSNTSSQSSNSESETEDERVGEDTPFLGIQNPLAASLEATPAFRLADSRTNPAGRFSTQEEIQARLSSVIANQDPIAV
In test [7] the test system is Neuregulin-1 EGF-like domain. The test can be described thus: binders of neuregulin-1 EGF-like domain, primary screen, biochemical, small-molecule microarray, 635 nm fluorescence (AID 1081).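 Also: binding of the protein to compounds printed on small-molecule microarray slides.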 Particulars: small-molecule microarray binding, higher = more signal.
Test [8] can be described thus: FRG1 promoter luciferase signal modulators, primary screen, FRG1 inhibition for FSHD, cell-based, C2C12 myotubes, firefly/Renilla luciferase, luminescence (AID 1084). As to conditions: higher = more signal, called active from +8 up or from −8 down.
Test [9] in a line: binders of probe aFST on microarray, primary screen, stem cell growth factor project, biochemical, small-molecule microarray, fluorescence 635/667 (AID 1086).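 Also: score merges 667 nm fluorescence with signal-to-noise of each printed compound spot.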 Particulars: higher = more signal.
Test [10] can be described thus: binders of probe aHhip on microarray, primary screen, stem cell growth factor project, biochemical, small-molecule microarray, fluorescence 635/667 (AID 1087).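 Also: score merges spot fluorescence at 667nm with spot signal to noise ratio.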 As to conditions: higher = more signal.

For the molecule `O=C(O)[C@H](Cc1ccccc1)n1cc(-c2ccccc2)nn1`, the composite z-score in test [1] was -0.37; in [2], -0.104; in test [3] it was -0.0583; in test [4], 0.399; in test [5] it was 0.533; in test [6], 0.0865. Further, the composite z-score in [7] was 0.871; in test [9], 0.328; in [10], -0.181. In addition, the z-score in test [8] is 1.33 (inactive).
As for `CCCNC(=O)[C@@]1(Sc2ccc(C)cc2)CC(=O)N(Cc2ccccc2C(F)(F)F)[C@@H]1c1ccc(CO)cc1I`, the composite z-score in test [1] was -0.0981; in [2], 2.46; in [3], -0.0583; in [4], -0.0686; in test [5] it was 0.267; in test [6] it was 1.22. Moreover, the composite z-score in [7] was 1.07; in test [9], 0.574; in [10], -0.0346. Also, the z-score in test [8] is -0.267 (inactive).
As for `COC(=O)[C@@]1(Cc2ccc(OC)cc2)[C@H]2c3cc(C(=O)N4CCCC4)n(CCSCCO)c3C[C@H]2CN1C(=O)c1ccccc1`, the composite z-score in test [1] was 0.32; in [2], -0.399; in [3] it was 0.46; in [4], 0.651; in test [5] it was 1.69; in test [6], 1.86. Besides, the composite z-score came to 1.4 in [7], 1.3 in test [9] and 0.455 in test [10]. The z-score in test [8] is -0.15 (inactive).
For the molecule `O=C1NC(=O)C2C1C=CC(C(O)c1ccc(I)cc1)N2Nc1ccc(Cl)cc1Cl` (stereo not given), the composite z-score in [1] was 0.256; in test [2] it was -0.396; in [3], -0.0085; in test [4], 0.29; in test [5], 1.43; in test [6], 1.49. The composite z-score in test [7] was 0.991; in test [9], 0.794; in [10], -0.321. Further, the z-score in [8] is -0.526 (inactive).
`COC(=O)[C@@]1(CCC(=O)OC(C)(C)C)N=C(c2ccc(OCCCO)cc2)O[C@H]1c1ccccc1`: the composite z-score in test [1] is 0.579; in test [2], -0.168; in [3] it was -0.024; in [4] it was -0.0016; in test [5] it was 0.124; in [6] it was 0.916. Also, the composite z-score in [7] is 0.774; in test [9] it was -0.164; in [10], 0.0505. The z-score in test [8] is 0.174 (inactive).
As for `O=C1C2C=CC(C(O)C=Cc3ccc([N+](=O)[O-])cc3)N(n3cnnc3)C2C(=O)N1Cc1ccccc1` (stereo not given), the composite z-score in test [1] was found to be 0.246; in test [2], 1.31; in test [3], 0.0575; in [4], 0.375; in [5], 1.27; in test [6], 1.77. In addition, the composite z-score in [7] was 1.19; in test [9] it was 1.09; in test [10] it was -0.226. In test [8], the z-score is 0.422 (inactive).
`Cc1ccc(S[C@]2(C(=O)O)CC(=O)N(Cc3ccccc3C(F)(F)F)[C@@H]2c2ccc(CO)cc2I)cc1`: the composite z-score was -0.0699 in test [1]; 0.979 in test [2]; -0.1 in test [3]; -0.0146 in test [4]; -1.23 in test [5]; 0.695 in [6]. Further, the composite z-score in [7] is 0.559; in [9], -0.387; in test [10], -0.334. For the same molecule, the z-score in [8] was 0.371 (inactive).
`C=CCN(Cc1ccccc1)C(=O)C(c1cccs1)N(C(=O)/C=C\C(=O)O)c1ccc(CCOCCO)cc1` (stereo not given): the composite z-score in test [1] is 0.146; in test [2], -0.182; in test [3], -0.176; in [4], -0.865; in [5] it was -1.84; in test [6], 0.718. Also, the composite z-score was 0.0305 in test [7], -1.35 in test [9] and -0.134 in [10]. Further, in test [8], the z-score is 0.988 (inactive).
On to `CC(C)CN1C(=O)[C@@]2(c3ccc([N+](=O)[O-])cc3)CC(=O)N(C3CCCCC3)[C@@H]2c2ccc(CO)cc21`, for which the composite z-score in test [1] is 0.206; in [2] it was -0.72; in [3], -0.0954; in test [4], -0.991; in [5], -0.649; in test [6], -0.303. Moreover, the composite z-score in [7] is -0.429; in test [9] it was -1.09; in [10], -0.0994. The z-score in test [8] was 0.953 (inactive).
For `CN1C(=O)C2C=CC(C(O)c3ccc(F)cc3)N(N(c3ccccc3)c3ccccc3)C2C1=O` (stereo not given), the composite z-score in test [1] was 0.5; in test [2], -0.123; in test [3], -0.0446; in [4], 0.122; in [5], 0.822; in [6], 1.28. Moreover, the composite z-score in test [7] is 1.03; in [9], 0.56; in [10] it was -0.107. Moreover, the z-score in test [8] is -0.368 (inactive).
Consider `CS(=O)(=O)CCOC(=O)C1=CC(CCCO)=CC(C2CC2)N(Cc2cc3c(cc2Br)OCO3)C=C1C(=O)OCCS(C)(=O)=O` (stereo not given), for which the composite z-score was -0.0672 in test [1]; 0.702 in test [2]; -0.0752 in [3]; 0.142 in test [4]; 0.6 in test [5]; 1.88 in test [6]. Further, the values for the composite z-score in test [7], in [9] and in test [10] were 1.2, 0.114 and -0.0754, respectively. In addition, in test [8], the z-score is -0.517 (inactive).
As to `[N-]=[N+]=NCc1ccccc1[C@H]1OC(c2ccc(OCCCO)cc2)=N[C@@]1(Cc1ccccc1)C(=O)N1CCCCC1`, the composite z-score was -0.222 in [1]; 0.368 in [2]; 0.022 in test [3]; 0.78 in test [4]; 1.46 in test [5]; 0.947 in test [6]. Moreover, the figures for the composite z-score in [7], in test [9] and in [10] were 1.18, 0.573 and -0.201, respectively. The z-score in test [8] was -2.51 (inactive).
On to `CC(C)OC(=O)C=C1C[C@@H](c2cccc(Cl)c2)O[C@@H](c2cccc(Cl)c2)O1`, for which the composite z-score amounted to 0.614 in test [1]; 0.31 in test [2]; 0.0442 in [3]; 0.771 in test [4]; 0.028 in [5]; 0.903 in test [6]. The figures for the composite z-score in test [7], in test [9] and in [10] were 0.891, 0.186 and -0.189, respectively. Besides, the z-score in [8] is -0.582 (inactive).

These data come from PubChem BioAssay.
